The sequences below were run on VDR:RXRa (NR concentration 270 nM, RXRa partner concentration 90 nM) (assay: PBM binding z-score (relative to random genomic background probes); higher = stronger binding; sequences stand for … in GC…GCGATTGACAGCGTAGAATGAAGG).
Description: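 Protein-binding microarray (Agilent 4x180K custom design, double-stranded 60-nt probes: 5' GC cap, 34-nt variable region, 24-nt constant primer region; full probe sequence given). Purified or IVT nuclear receptor:RXRα heterodimers (3:1 NR:RXRα, mostly 270:90 nM) or homodimers were incubated for 1 h in PBS with 2% milk and no ligand, then detected with Alexa488 antibodies. Fluorescence from o1-orientation probes (~5 replicates averaged) was converted to z-scores against 500 random hg19 background probes. Variable regions are seed direct-repeat (DR0–DR5) sites, all their single-nucleotide variants and half-site ablations.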
Work on AGTCACAGTTCACTAGGTAACGTAAGATTCAGCT yielded a PBM binding z-score of 1.81.
CCTATTTGGTCAGGAGGTCACACACCGGATATGA gave a PBM binding z-score of 4.05.
GCTCGGAGGACAAGGTCAAAGCTTTGTCCGTAGA gave a PBM binding z-score of 3.38.
For TTATATAGGTAAATGCTAGGTGAAAGTCCGATCT, the PBM binding z-score was 0.639.
In the case of CCTACTGGGTCATCAGGTCATTGATATCAACGTT, the PBM binding z-score is reported as 4.24.
Sequence CCTAGTTTGTCAGGAGGTCACACACCGGATATGA has a PBM binding z-score of 4.19.
Sequence ACAGACAGGTGGGTGAAGGTAACTCAGCTGGACG has a PBM binding z-score of -0.163.
For TAGCCTAGGTCAGATCGGGCCAGTATACGCTATA, the PBM binding z-score was 0.518.
Sequence TCTTGTAGATCAGCAGGAGGTTAAGAAAGATCGA has a PBM binding z-score of 0.561.
With TCTTGTAGTTCAATAGAGGTTAAGAAAGTGCGCT the PBM binding z-score was 3.41.
Sequence CCGACTGGGGCAAGGTTACAATAACGCACAGCCA has a PBM binding z-score of 0.055.
For ATCGAAAGGTCGAGGTGAGAATAGAGAAAGGGAA, the PBM binding z-score was 2.37.
TCTATTAGTTGATTAGAGCAACCGAAACAGCGGA was tested, and the PBM binding z-score was 0.404.
Sequence CGTCAAAGTTCAAGGAAACGTAACAGAAAGCAGC has a PBM binding z-score of 3.29.
Work on ATCGAAAGGTCGACGAGGTGGGTATACACCGTTT yielded a PBM binding z-score of 4.34.
CCGACTGGGGCAAGGCTACCATAACGCACAGCCA showed a PBM binding z-score of -0.501.
For ATATGTAGGTTACATACGGGTCATTCAGGCTATG, the PBM binding z-score was 4.14.
Sequence CCTGCTAGGTCATGGTCATCTAATCTACAGTATG has a PBM binding z-score of 1.89.
For CGTCCAAGATCAAGGTCAGTGAAAGAGACTCGAA, the PBM binding z-score was 1.62.
With TCATATAGGGAAAAGGTGAAAGTCGGTGTGGTAA the PBM binding z-score was 1.29.
TCGAGTAGGTCAGTCGGGGCATTCAGCCAACATA gave a PBM binding z-score of 5.3.
For AGAACGAGGGCACGCTCAGTTGATAGCAGAGTAG, the PBM binding z-score was 1.4.
For AGAATGAGGTTAGGATCAGGGAAACAGAATACAT, the PBM binding z-score was 0.51.
Sequence CCGAGTAGGATATGGGGCATTCAGGCAACGGTGA has a PBM binding z-score of -0.284.
GTACCAAGGTGAATATGTCGTTGATGAGTAGGCG gave a PBM binding z-score of -0.0532.
Sequence CCTAGTTGGACAGGAGGTCACACACCGGATATGA has a PBM binding z-score of 3.69.
For CCAGACAGGTCAGAAGGTAACTCAGCCTCGATTA, the PBM binding z-score was 1.44.
Sequence AGAACGAGGGCACGCTGAGTTGATAGTAGAGTAG has a PBM binding z-score of 2.38.
With CTCGAAAGGTCGGTTGAGGTGAGCATACGGATAA the PBM binding z-score was 2.26.
Sequence TCGAGTAGGTTAGGGGCATTCATAATGGCGTCGA has a PBM binding z-score of 0.655.
Sequence CGTCCAAGGTCTAAGGTCAGTGAAGAGATGACGG has a PBM binding z-score of 1.73.
TCTTGTAGATTAATAGAGGTTAAGAAAGTGCGCT showed a PBM binding z-score of 2.11.
TCTAGCAGGCCAGAGGGTGACTCAAGAGGTACGG gave a PBM binding z-score of -0.421.
AGTAAAAGTTCATCTAGGTAACGTAAGATATGCT gave a PBM binding z-score of 4.57.
CCGACTGGGGCAAGGGTTACCATACTCAGTACGA gave a PBM binding z-score of -0.292.
For TTACCAAGGTGAGCTGAGGTCGTAGATCCAACTC, the PBM binding z-score was 3.45.
Sequence CAAACTAGGTCACCGGACGGTCAAAGTCCGCATG has a PBM binding z-score of 3.59.
Work on CCTAACGGGTCACTCCAGGTTATAGCATCGGAGT yielded a PBM binding z-score of 3.7.
CAGCCTAGGTCAGGCCCAGTATAGGAGGAACGTT showed a PBM binding z-score of -0.208.
With CCGACTTGGGCAAGGTTACCATAACGCACAGCCA the PBM binding z-score was 0.176.

— the supplement of paper PMC6555819
